# Measurements taken from ChEMBL document CHEMBL4513216, “Probing the Open Global Health Chemical Diversity Library for Multistage-Active Starting Points for Next-Generation Antimalarials” (ACS Infect Dis, 2020).
# In all, about 69,000 compounds went through this assay and about 8,600 (12%) showed an effect of 50% or more. The entries come from a sample that favours strong results as a whole.
# Tested on: Plasmodium berghei
# Assay: Screen against P. berghei liver stage (PbLuc), transformed with Luciferase, at 10uM
# Type: functional, HepG2
# Conditions: tested at 10 uM
row,SMILES,INHIBITION
1,O=C(c1ccsc1)N1CCOC2(CCN(Cc3cccnc3)CC2)C1,-9.67%
2,COCCN1CCCn2cnc(CNC(=O)N(C)C)c2C1,29.8%
3,COc1ccc(NC(=O)c2ccco2)c(N2CCN(C(C)=O)CC2)n1,44%
4,CCNC(=O)CNC(=O)Nc1cccc(Cl)c1SC(F)F,64.3%
5,CN(C)C(=O)CNC(=O)c1ccc(Cl)cc1F,-12.6%
6,O=C(O)c1ccc(S(=O)(=O)Nc2ccccc2F)c(F)c1,14.8%
7,Cc1noc(C)c1CN1CCOCC12CCN(c1nccs1)CC2,67.5%
8,COCC1CN(Cc2ccoc2)Cc2cn(C)nc21 (centres undefined),7.24%
9,CCS(=O)(=O)N1C[C@@H](Oc2ccccn2)[C@H]2OCCC[C@H]21,-14.4%
10,Cc1cc(C)n(C2CCCN(C(=O)Cc3ccc(C#N)cc3)C2)n1 (centres undefined),29.7%
11,CCOC(=O)CNC(=O)Cn1c(-c2ccoc2)nc(C)c1C,8.52%
12,Cc1c(Cl)cccc1OCC(=O)NC1(C#N)CCSC1 (centres undefined),87.2%
13,COc1cccc(CC(=O)N2CCCC2c2nc(C)c(C)c(O)n2)c1 (centres undefined),50.8%
14,CCn1cc(-c2cc(-c3cc(CC(=O)O)cs3)nc(N)c2C#N)c(C)n1,37.6%
15,C=Cc1ccc(C(=O)N2CCCC(Nc3ccc(F)c(F)c3)C2)cc1 (centres undefined),37.1%
16,COCc1cccc(CNCc2c(C(C)C)nn(C)c2N(C)C)c1,50.8%
17,CCS(=O)(=O)N1CCc2ccc(NC(=O)Nc3cccc(F)c3)cc21,91.4%
18,O=c1c2cccc(F)c2ncn1CCN1CCNCC1,-74%
19,CCc1nnc(N2C[C@@H](NC(C)=O)[C@H](c3ccc(C)o3)C2)s1,44.3%
20,Cc1nc2n(n1)CC(Nc1nc(C(F)(F)F)nc3ccccc13)CC2 (centres undefined),-59.3%
21,Cc1cnn(CCNCC(=O)NCCOc2ccc(F)cc2)c1,45.7%
22,CCC(CC)C(=O)c1c[nH]c(C(=O)N2CCN(c3ccccc3)CC2)c1,-26.8%

row,SMILES,INHIBITION
1,Cn1cc(CN2CCC3(CC2)CC(Nc2nccs2)CO3)cn1 (centres undefined),13.6%
2,CCc1nc(CN2CCCN(C(=O)CCc3ccco3)CC2)cs1,73.1%
3,CCc1noc(CS(=O)(=O)Cc2ccccc2C)n1,61.3%
4,FC(F)(F)c1nc(NC2CCCCC2)c2ccccc2n1,88.4%
5,Cc1nn(C)c(C)c1C1COCCN1C(=O)c1ccc(Cl)o1 (centres undefined),-16%
6,CCn1cc(CN2CCCN(C(=O)c3ccoc3)CC2)cn1,41.2%
7,COC(=O)C1CCN(C(=O)c2nnc3ccc(C)cc3n2)CC1,49.9%
8,O=C(N1CCOCC1)[C@@]12CCO[C@@H]1CCN(CC1CCCCC1)C2,24.5%
9,Cn1ccnc1C(O)c1ccccc1N1CCN(CC2CCCC2)CC1 (centres undefined),13%
10,O=C(c1ncccn1)N1CCC2(CC1)COC(COc1ccccn1)C2 (centres undefined),12.6%
11,O=C(CCNc1ncccn1)N1CCCC(n2ccnc2)C1 (centres undefined),21.1%
12,c1cnnc(N2CCCC(NCc3nnc(-c4ccco4)o3)C2)c1 (centres undefined),31.8%
13,CN1CCN(C(=O)[C@H]2C[C@@H]3CN(c4ncc(F)cn4)C[C@@H]3N2C)CC1,-1.15%
14,Cc1cnn(CCC(=O)N2CCN(c3nc(C)cs3)CC2)c1,62.8%
15,Cc1ccc(S(=O)(=O)N(CC(N)=O)CC(C)C)cc1C,-14.2%
16,Cc1cc(C)n(CCC(=O)N2CCCC(c3nc(C(C)C)no3)C2)n1 (centres undefined),30.8%
17,CCOC(=O)C1(Cc2cccc(Cl)c2)CCCN(Cc2ncc[nH]2)C1 (centres undefined),46.7%
18,Cc1ccccc1C(=O)N1CCOC2(CNCCOC2)C1 (centres undefined),55.1%
19,COc1ccc(CNC(=O)c2nc3c(s2)CCN(C(C)=O)CC3)cc1,34.6%
20,CN1CCN(C(=O)C2CCN(c3cccnn3)C2)CC1 (centres undefined),-18.9%
21,Cc1ccc(O)c(CNc2cccc(CN3CCN(C)CC3)c2)n1,13.9%
22,Cc1cccc(C)c1Nc1noc2c1CN(C(=O)c1ccn(C)n1)CC2,30.35%

row,SMILES,INHIBITION
1,CCOc1cccc(CNC(=O)c2cnn(CC)c2C(F)(F)F)c1,-15.3%
2,CC1CCc2nc(NC(=O)CN(C)C(=O)c3ccco3)sc2C1 (centres undefined),31.4%
3,O=S(=O)(c1cccnc1)N1C[C@H]2CCC[C@@]2(COc2ccccn2)C1,38.5%
4,CN(Cc1ncnn1C1Cc2ccccc2C1)C1CCS(=O)(=O)C1 (centres undefined),25.4%
5,O=C(OCC1CCCN1)c1cccc(NC(=O)c2ccco2)c1 (centres undefined),-142%
6,Cc1nc[nH]c1CN1CCCN(c2nc3ccccc3s2)CC1,76.6%
7,CNC(=O)C1Cn2ccnc2C2(CCN(C(=O)c3ccoc3C)CC2)O1 (centres undefined),-7.7%
8,CC(CNC(=O)c1ccc(Cl)cc1F)N1CCN(C)CC1 (centres undefined),25%
9,C/C=C(\C)CN1C[C@@H](NC(=O)c2ccc(F)c(F)c2)C[C@H]1C(=O)NCC,52%
10,CC1CN(C(=O)c2ccc(=O)n(C)c2)c2ccccc2NC1=O (centres undefined),-12.2%
11,Cn1nnnc1SCCC(=O)NCC1Cc2ccccc2O1 (centres undefined),-0.554%
12,CC(C)c1ncc2c(n1)CN(Cc1noc(-c3ccccc3)n1)CC2,45.7%
13,c1cnc(N2CCC3(CCCN(Cc4ccncc4)C3)CC2)nc1,82.3%
14,Cc1ccc(N2CCc3sc(C(=O)NCCN4CCCC4)cc32)nn1,-15.2%
15,CN(CCc1cn[nH]c1)C(=O)CCc1ccc(Cl)cc1,49%
16,O=C(CSCCN1CCOCC1)N1CCc2ccccc2C1,76%
17,O=C1C(N2CCOCC2)CCCN1Cc1cccc(C(F)(F)F)c1 (centres undefined),50.8%
18,CC(Cn1cncn1)NCc1ccc2nonc2c1 (centres undefined),12%
19,CCS(=O)(=O)N1CCC2(CC1)COC(COc1cccnc1)C2 (centres undefined),5.63%
20,COCC1CN(Cc2csc(C)n2)Cc2nccn2C1 (centres undefined),4.61%
21,COc1ccc(OC)c(C2CC(=O)Nc3nc(N4CCOCC4)sc32)c1 (centres undefined),7.66%
22,OCC1CCN(C[C@@H]2CN(C3Cc4ccccc4C3)C[C@@H]2CO)CC1,48.5%

row,SMILES,INHIBITION
1,CC(CNC(=O)N1CCSCC1)Cc1cccs1 (centres undefined),-18.2%
2,CN1CCCCC1C(=O)N1CCN(c2ccccc2C#N)CC1 (centres undefined),39.6%
3,CCS(=O)(=O)N1CC[C@H]2O[C@H](c3nc(C)no3)CC[C@H]21,18.2%
4,CC(C)(C)c1ncc(CNCC2CN(C3CC3)CCO2)s1 (centres undefined),37.7%
5,COCCN1C(=O)[C@@H]2CC[C@H]1CN(S(=O)(=O)c1ccc(OC)cc1)C2,1.56%
6,Cc1occc1C(=O)N1CCO[C@H]2[C@H](OCc3ccccn3)CC[C@@H]21,30.3%
7,CC1CCN(CCCNS(=O)(=O)Cc2ccccc2F)CC1,26.9%
8,CCN(C(=O)CCOC)C(c1ccc(Cl)cc1)c1ccccn1 (centres undefined),58.8%
9,CCCN1CCN(C(=O)c2cnc(C)nc2)[C@H]2CS(=O)(=O)C[C@H]21,2.15%
10,O=C(NCC1COCc2c(-c3cccnc3)nnn2C1)c1cccs1 (centres undefined),43.2%
11,N#Cc1cccc(Cl)c1NC1CCN(CC(N)=O)CC1,13.2%
12,c1coc(CN2CCC3(CC2)COC(COCC2CC2)C3)c1 (centres undefined),-28.2%
13,CN(C)C(=O)c1cccc(C2CNCCN2C)c1 (centres undefined),15.255%
14,O=C(c1ccnn1COc1ccc(Cl)cc1)N1CCCC1,1.45%
15,Cc1ccccc1CN(C)C(=O)CN1CCCCC1Cn1cncn1 (centres undefined),81.2%
16,O=C(NCCSCc1ccco1)c1ccc(N2CCOCC2)cc1,17.7%
17,CNc1nc(C2CCCN2)nc2c1CCN(S(=O)(=O)C1CCCCC1)C2 (centres undefined),-44.8%
18,CCN(Cc1ccccc1)C(=O)CCN1C[C@@H](C(=O)O)[C@H](C2CC2)C1,5.78%
19,CN(C)C(=O)N1CCC(c2nc3ccc(N4CCCC4)cn3n2)CC1,47.9%
20,CCOC(=O)CCn1cnc2onc(-c3ccc(OC)cc3)c2c1=O,71.4%
21,O=C(CCCc1ccccn1)N1CCCC1c1noc(C2CC2)n1 (centres undefined),0.411%
22,CC(C)(C)C(=O)NS(=O)(=O)c1ccc(C#N)cc1C(F)(F)F,39.2%

row,SMILES,INHIBITION
1,Cc1nc(COC(=O)c2cccc3c2OCCO3)cs1,48.8%
2,CN(C)CC(=O)N1CC2(CCN(S(=O)(=O)c3ccccc3)C2)C1,-25.8%
3,O=C(NCCSc1ccccc1)[C@H]1CNC[C@H](C(=O)N2CCOCC2)C1,11.2%
4,CCn1ccnc1CN(C)c1cc(C2CCCNC2)nc(C)n1 (centres undefined),4.41%
5,CCOc1ccnc(N2CCN(C(=O)c3cn[nH]c3C)CC2)n1,-11.4%
6,Cc1ccc(NC(=O)c2cccc(OCc3nnnn3C)c2)nc1,-1.57%
7,CCn1ncc2c1C(COCC1CC1)N(Cc1c(C)noc1C)CC2 (centres undefined),47.5%
8,Cc1ccccc1CN(CCN(C)C)Cc1ccccc1C(=O)O,2.18%
9,Cc1cc(N2CCc3cnc(C)nc3C2)n2nc(C(F)(F)F)nc2n1,10.6%
10,CCN1CCOCC12CCN(C(=O)C1CCCC1)CC2,-7.28%
11,Cc1ccc(CNC(=O)NC(C)CCS(C)(=O)=O)cc1F (centres undefined),-1.15%
12,Cc1csc(CCNCc2cnc3c(c2)c(C)nn3C)n1,-14.8%
13,CN(Cc1ccco1)Cc1ccccc1CNC(=O)c1ccc[nH]1,30.1%
14,CCn1ncc2c1C(COC)N(C(=O)c1ccsc1)CC2 (centres undefined),43.9%
15,Cc1cnn(CC2CCN(CC(O)Cn3cccn3)CC2)c1 (centres undefined),68.5%
16,CCn1cc2c(n1)CN(Cc1ccncc1)CC2COCC1CC1 (centres undefined),40.9%
17,N#Cc1cccc(C(=O)N2CCCC(O)(CO)CC2)c1 (centres undefined),66.9%
18,Cc1noc(C)c1CN1CCN(C(=O)C(C(C)C)n2cncn2)CC1 (centres undefined),7.44%
19,CN1CC2(CCN(C(=O)C3CCC3)CC2)COc2ccccc2S1(=O)=O,20.4%
20,O=C1[C@H]2CN(c3ncc(F)cn3)C[C@H]2CN1CC1CC1,42.6%
21,Nc1ncccc1CN1CCCn2nc(CCC(=O)NC3CC3)cc2C1,46.1%
